The record followed here is PubChem BioAssay (NCATS).

The experiment is described as follows: P-glycoprotein substrates identified in KB-8-5-11 adenocarcinoma cell line, qHTS therapeutic library screen (AID 1346987). Also: nearly all actives have a fitted effect of over 65% in size. As to activity change, negative = cytotoxicity: series mostly up to about 44 µM. An outline of the steps:
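Compounds are pinned in dose-response onto KB-8-5-11 cells (500 cells/well, colchicine-free medium) and left 72 h at 37 degree C. CellTiter-Glo luminescence then yields AC50 values.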
(Quantitative high-throughput screening tests each substance at several concentrations.)

Results filed as inconclusive are left out. Entries that show only a call come without a potency. Values without a mark were called inactive. Activity calls are given as the source filed them. Calls follow the shape of the dose curve; as a rule, active = well fitted inhibition curve with a large enough effect; inconclusive = small, poorly fitted or top-dose-only effect; inactive = flat fitted curve, though single readings scatter. *1 amine or outer side, *2 acyl side, *3 side chain or, on linkers, in order; H or OH if unused. Where a SMILES comes first, the peptide text is derived from it. Bridges are numbered along the chain shown (N, C = ends). X6 = O=C(CCC[*:2])[*:1]
Potency is read from the fitted curve at half-maximal effect.

Regarding `O=C(O)c1cc(O[C@@H]2O[C@H](CO[C@@H]3OC[C@@H](O)[C@H](O)[C@H]3O)[C@@H](O)[C@H](O)[C@H]2O)c2ccccc2c1O`, the Potency entry is “inactive”.
On the same count and under the same terms, with `C=C(NC(=O)C(=C)NC(=O)c1csc(C2=N[C@@H]3c4csc(n4)[C@H]4NC(=O)c5csc(n5)[C@H]([C@](C)(O)[C@@H](C)O)NC(=O)[C@H]5CSC(=N5)C(=CC)NC(=O)C([C@@H](C)O)NC(=O)c5csc(n5)[C@]3(CC2)NC(=O)[C@H](C)NC(=O)C(=C)NC(=O)[C@H](C)NC(=O)C([C@@H](C)CC)NC2C=Cc3c([C@H](C)O)cc(nc3C2O)C(=O)O[C@@H]4C)n1)C(N)=O` (stereo partly drawn) the entry was “inactive”.
On to `CO[C@H]1C=C2C(CC[C@H](O[C@@H]3O[C@H](CO)[C@@H](O)[C@@H](O)[C@H]3O)C2(C)C)[C@]2(C)CC[C@]3(C)C([C@H](C)C(O)C(C=C(C)C)O[C@@H]4O[C@H](CO)[C@@H](O)[C@@H](O)[C@H]4O)CC[C@@]3(C)C12` (stereo partly drawn), for which the activity change, negative = cytotoxicity is 0.439% [at 9.29 µM].
Still for that read-out and setting: as for `C[C@@H]1O[C@@H](O[C@H]2[C@H](O[C@H]3CO[C@@H](O[C@H]4CC[C@@]5(C)C(CC[C@]6(C)C5CC[C@]57OC[C@@]8(CC[C@](C)(CO)CC85)[C@H](O)C[C@]76C)C4(C)C)[C@H](O[C@@H]4O[C@H](CO)[C@@H](O)[C@H](O)[C@H]4O)[C@H]3O)O[C@H](CO)[C@@H](O)[C@@H]2O)[C@H](O)[C@H](O)[C@H]1O` (stereo partly drawn), the figure is 8.31% [at 9.29 µM].
Consider `CC1=C2C(=O)C=C(CO)[C@@H]2[C@H]2OC(=O)[C@H](C)[C@@H]2[C@@H](O)C1`, for which the Potency result was “inactive”.
With `C[C@@H]1O[C@@H](O[C@@H]2[C@@H](O)[C@@H](O)[C@H](O[C@@H]3[C@@H](O)[C@@H](O[C@]4(CO)O[C@H](CO)[C@@H](O)[C@@H]4OC(=O)/C=C/c4ccc(O)cc4)O[C@H](CO)[C@H]3OC(=O)/C=C/c3ccc(O)cc3)O[C@H]2C)[C@H](O)[C@H](O)[C@H]1O`, the outcome was “inactive [at 9.29 µM]”.
Regarding `COc1cccc(-c2ccc([C@@H](Oc3cc(-c4ccc(C[C@H](N)C(=O)O)cc4)nc(N)n3)C(F)(F)F)cc2)c1`, the Potency entry is “inactive”.
Still for that read-out and setting: as for `C[C@@H]1C(=O)O[C@H]2CC34[C@H]5C[C@@H](C(C)(C)C)C36[C@@H](OC(=O)[C@@H]6O)OC4(C(=O)O5)[C@]21O` (stereo partly drawn), the entry is “inactive”; as for `O=C(CCO[C@@H]1O[C@H](CO)[C@@H](O)[C@H](O)[C@H]1O)c1ccc(O)cc1`, “inactive”; as for `Cn1c(=O)cc(N2CCCC(N)C2)n(Cc2ccccc2C#N)c1=O` (stereo not drawn), “inactive”.
Same read-out and setting: with `CN1C(=O)c2ccccc2-n2c(nc3ccccc3c2=O)[C@@]12O[C@H]2c1ccccc1` the entry was “inactive”; with `CC[C@H](C)/C=C(C)/C=C/C(=O)Cc1cc(O)c(C)c(O)c1C=O`, “inactive”.
On the same count and under the same terms, with `CO/N=C(/C(=O)N[C@@H]1C(=O)N2C(C(=O)O)=C(CSC(=O)c3ccco3)CS[C@H]12)c1csc(N)n1` the entry was “inactive”.
`Cn1c(=O)c2nc(/C=C/c3cccc(Cl)c3)n(C)c2n(C)c1=O`: the Potency result is “inactive”.
Regarding `CC(C)NCC1CCc2cc(CO)c([N+](=O)[O-])cc2N1` (stereo not drawn), the Potency result is “inactive”.
Same read-out and setting: with `Cc1nnc(C(C)C)n1C1CC2CCC(C1)N2CC[C@H](NC(=O)C1CCC(F)(F)CC1)c1ccccc1` (stereo partly drawn) the entry was “inactive”.
As for `CC(=O)Oc1cc(C)c(OC(C)=O)c2ccccc12`, the Potency result was “inactive”.
The same measure, in the same setting: with `O=C(NCC(=O)N1CC[C@H](NC2CCC(O)(c3ccc(-c4ncccn4)cn3)CC2)C1)c1cccc(C(F)(F)F)c1` (stereo partly drawn) the entry was “inactive”.
`C[C@@H]1O[C@@H](O[C@H]2[C@H](OC(=O)[C@]34CCC(C)(C)C[C@H]3C3=CCC5[C@@]6(C)CC[C@H](O[C@@H]7O[C@H](CO[C@@H]8OC[C@H](O)[C@H](O)[C@H]8O)[C@@H](O)[C@H](O)[C@H]7O)C(C)(C)C6CC[C@@]5(C)[C@]3(C)C[C@H]4O)OC[C@@H](O)[C@@H]2O)[C@H](O)[C@H](O)[C@H]1O[C@@H]1OC[C@H](O)[C@H](O[C@@H]2OC[C@@H](O)[C@H](O)[C@H]2O)[C@H]1O` (stereo partly drawn): the activity change, negative = cytotoxicity was 1.25% [at 9.29 µM].
For the molecule `CC1(C)CC2C3=CCC4C5(C)CCC(OC6OC(C(=O)O)C(O)C(O)C6OC6OC(CO)C(O)C(O)C6OC6OC(CO)C(O)C(O)C6O)C(C)(CO)C5CCC4(C)C3(C)CCC2(C)C(OC2OCC(O)C(OC3OC(CO)C(O)C(O)C3O)C2O)C1O` (stereo not drawn), the activity change, negative = cytotoxicity was 1.76% [at 9.29 µM].
As for `CNC(=O)[C@H]1O[C@@H](n2cnc3c(NCc4ccc(N)c(I)c4)ncnc32)[C@H](O)[C@@H]1O`, the outcome was “inactive [at 9.29 µM]”.
Turning to `CCCC(=O)O[C@]1(C(=O)CCl)[C@H](C)C[C@@H]2[C@H]3CCC4=CC(=O)C=C[C@]4(C)[C@@]3(F)C(=O)C[C@@]21C`, the Potency was 13 µM (active).
Same read-out and setting: with `COc1cc([C@H]2OC[C@]3(OC(C)=O)[C@@H](c4ccc(O[C@@H]5O[C@H](CO)[C@@H](O)[C@H](O)[C@H]5O)c(OC)c4)OC[C@H]23)ccc1O` the entry was “inactive”; with `C=CC1(C)C=C2C(=O)CC3C(C)(C)CCCC3(C(=O)O)C2(O)CC1` (stereo not drawn), “inactive”; with `COc1ccc(C[C@H](N)C(=O)N[C@H]2[C@@H](O)[C@H](n3cnc4c(N(C)C)ncnc43)O[C@@H]2CO)cc1`, “inactive”.
For `CC1=CC(=O)CC(C)(C)C1CCC(C)OC1OC(COC(=O)c2cc(O)c(O)c(O)c2)C(O)C(O)C1O` (stereo not drawn), the Potency result is “inactive”.
With `C=C1CC[C@H]2[C@@H](/C=C(\C)C(=O)[C@@]3(OC(C)=O)C[C@H](C)[C@H](OC(C)=O)[C@@H]3[C@H]1OC(C)=O)C2(C)C`, the Potency result is “inactive”.
On the same count and under the same terms, as for `OCC1=CC[C@@H]2C=CO[C@@H](O[C@@H]3O[C@H](CO)[C@@H](O)[C@H](O)[C@H]3O)[C@H]12`, the entry is “inactive”.
On the same count and under the same terms, as for `IC(I)I`, the entry is “inactive”; as for `C/C1=C\C[C@H](O[C@@H]2O[C@H](CO)[C@@H](O)[C@H](O)[C@H]2O)/C(C)=C/[C@H]2OC(=O)[C@H](C)[C@@H]2CC1`, “inactive”; as for `O=C1Nc2ccc(O)cc2O[C@H]1O[C@@H]1O[C@H](CO)[C@@H](O)[C@H](O)[C@H]1O`, “inactive”.
Same read-out and setting: as for `Cc1cc(O)cc(Oc2cc(C)c(C(=O)O)c(O)c2)c1`, the entry is “inactive”; as for `CC[C@H](C)[C@@H]1NC(=O)[C@H](Cc2ccc(OC)cc2)NC(=O)CCCSC[C@@H](C(=O)N2CCC[C@H]2C(=O)N[C@@H](CC(C)C)C(=O)NCC(N)=O)NC(=O)[C@H](CC(N)=O)NC(=O)[C@H](CCC(N)=O)NC1=O` (Y(Me)IQNCPLG-NH2; linker N-5 via X6), “inactive”.
